Test results as given in PubChem BioAssay AID489008 (National Center for Advancing Translational Sciences (NCATS), 2010).
Records with an inconclusive call do not appear. Active and inactive are the calls of the source. The call rests on the fitted dose curve; in most records, active means well fitted inhibition curve with a large enough effect; inconclusive means small, poorly fitted or top-dose-only effect; inactive means flat fitted curve, though single readings scatter.

Each compound was assayed against Ferritin light chain (Equus caballus) (UniProt P02791) (assay: Confirmation Assay for Identification of Novel General Anesthetics). Details: apoferritin 1-aminoanthracene fluorescence displacement.
Summary of the method: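 Horse apoferritin (10 uM) pre-loaded with 1-AMA (50% saturated, PBS) exposed to compounds 10 min at room temperature; loss of 1-AMA fluorescence (380/535 nm) scaled between free and bound ligand, curves fitted with Hill equation.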
Further: nearly all actives have a fitted effect of over 40% in size.
Potency means the concentration at half of the fitted maximal effect.

Ferritin light chain (Equus caballus), sequence (P02791 2-175 limits assumed): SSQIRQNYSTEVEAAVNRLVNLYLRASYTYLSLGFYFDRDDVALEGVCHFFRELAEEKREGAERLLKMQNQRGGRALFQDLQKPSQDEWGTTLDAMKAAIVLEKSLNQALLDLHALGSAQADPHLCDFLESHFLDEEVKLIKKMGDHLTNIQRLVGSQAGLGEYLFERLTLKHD

Potency, active:
c1cc2cn[nH]c2cc1NC1CCCCCC1 15.8 µM
Cc1ccc(-c2ccc(=O)n(CC(=O)NCc3ccco3)n2)cc1 11.2 µM
O=C(Nc1cccc(Cl)c1)OCc1cncs1 15.8 µM
Cc1ccc(S(=O)(=O)NCCC2=CCCCC2)cc1C(N)=O 7.08 µM
CC1CCCC(C)N1C(=O)CSc1nnnn1Cc1ccccc1 (stereo not drawn) 8.91 µM
O=C(Cn1nc(-c2ccccc2)ccc1=O)NCc1ccc(F)cc1 6.31 µM
CC1(c2ccc(NC(=O)c3ccccc3F)cc2)CC1(Cl)Cl (stereo not drawn) 12.6 µM
CC1Cc2ccccc2N1C(=O)CSc1nnnn1C (stereo not drawn) 28.2 µM
COc1cccc(NS(=O)(=O)c2ccc(Br)s2)c1 15.8 µM
O=C(COC(=O)c1cccs1)NCC1CCCCC1 20 µM
O=C1C2CC=CCC2C(=O)N1Cc1ccccc1Cl (stereo not drawn) 7.94 µM
NC(=O)Nc1ccc(Oc2ncc(C(F)(F)F)cc2Cl)cc1 7.08 µM
CC(C)(C)CC(=O)Nc1ccc(Nc2ccccc2)cc1 17.8 µM
Nc1nc(SCC(=O)C23CC4CC(CC(C4)C2)C3)n[nH]1 7.08 µM
O=C(CO/N=C/c1ccc(OC(F)F)cc1)NC1CCCCCC1 11.2 µM
CC(NC(=O)COC(=O)Cc1ccsc1)C1CC2CCC1C2 (stereo not drawn) 31.6 µM
Cc1sc2ncn(CC(=O)NCc3ccco3)c(=O)c2c1-c1ccccc1 28.2 µM
Cc1ccc(F)c(NC(=O)CCc2ccccc2)c1 15.8 µM
O=C(CCC1CCCCC1)Nc1nncs1 15.8 µM
CCC(CC)C(=O)Nc1ccc(Cl)c(Cl)c1 14.1 µM
O=C(CC1SCCNC1=O)Nc1ccc(Cl)c(Cl)c1 (stereo not drawn) 20 µM
O=C(CC12CC3CC(CC(C3)C1)C2)Nc1nncs1 10 µM
Fc1ccc(CNc2ccc(CNc3ncn[nH]3)cc2)cc1 17.8 µM
O=C(CN1N=C(c2ccc(Cl)cc2)CCC1=O)NCc1ccc(F)cc1 5.82 µM
Cc1ccc(C(=O)N2CCCc3ccccc32)c(F)c1F 22.4 µM
Cc1ccc(NS(=O)(=O)N2CCOCC2)cc1Cl 12.6 µM
Cc1ccccc1Nc1nc2ccccc2s1 14.1 µM
Nc1nc(-c2ccc3c(c2)CCCC3)cs1 28.2 µM
Cc1cnc(C(=O)OCC(=O)NC23CC4CC(CC(C4)C2)C3)cn1 14.1 µM
Cc1ccc(C2=NN(CC(=O)NCc3cccs3)C(=O)CC2)cc1 7.08 µM
CN(CC(=O)Nc1ccccc1Cl)C1CCCCC1 15.8 µM
O=C(NC1CCCCC1)C(=S)NCc1ccccc1 15.8 µM
CSC(=O)NC12CC3CC(CC(C)(C3)C1)C2 5.62 µM
Clc1ccc(NCc2ccsc2)cc1 25.1 µM
Nn1cnnc1SCC(=O)Nc1ccc(C2CCCCC2)cc1 7.08 µM
CC1CCCN(C(=O)Cc2cccc3ccccc23)C1 (stereo not drawn) 31.6 µM
O=C(Cn1nc(-c2ccc(Cl)cc2)ccc1=O)NCC1CCCO1 (stereo not drawn) 14.1 µM
Cc1csc(OCC(=O)Nc2ccc(C)c(C)c2)n1 17.8 µM
